Screening results (PubChem BioAssay)
aSyn UTR inh: 5' untranslated region of α-synuclein, MLPCN primary screen; alpha-synuclein 5'UTR reporter, inhibitor activity; inhibition, % (tested at 7.5 µM); AID 1813; hit rate 0.82% among 300,000; in the data active = inhibition above about 60%; inconclusive = no clear call, values can overlap the other calls;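 also: H4 neuroglioblastoma cells stably carrying SNCA 5'UTR luciferase fusion; 0% = DMSO wells and 100% = positive control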
IEC-6 cytotox: kills IEC-6 intestinal cells in KLF5 counter-screen; IEC-6 cytotoxicity, luminescence viability; inhibition, % at 5 µM; hit rate 0.78% among 290,000; in the data active = inhibition above about 22%;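 also: 0% = plate median of test compound wells and 100% = cytotoxic reference compound wells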
SKKanGAS inh: inhibitors of SKKanGAS S. pyogenes growth in kanamycin (SK-promoter or general growth effect) | BacTiter-Glo, 6 h | inhibition, % at 7.5 µM | hit rate 1.3% among 300,000;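 active = mean replicate score, as percent of positive control median, at least 50; inconclusive = mean below 50 but one replicate at or above 50; inactive = mean and every replicate below 50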;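 also: strain carries kanamycin resistance gene driven by streptokinase promoter and grows in 40 µg/ml kanamycin; loss of luminescence reflects streptokinase promoter inhibition or plain growth inhibition; 0% = median of DMSO wells and 100% = positive control at its reference dose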
KLF5 inh: kruppel-like factor 5 inhibition. DLD-1 KLF5 promoter-luciferase reporter, luminescence. inhibition, % at 5 µM. hit rate 0.23% among 290,000;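 active = inhibition above a per-plate limit of that plate's mean compound inhibition plus 3 SD, cut at about 60% in these data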;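 also: 0% = DMSO wells and 100% = LY294002 at 200 µM; higher means less KLF5 promoter-driven luciferase light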
CSC inhib: cancer stem cell inhibition | cancer stem cell-like cells viability, luminescence | inhibition, % at 7.5 µM | hit rate 1.1% among 300,000; in the data active = inhibition above about 75%; inconclusive = no clear call, values can overlap the other calls; tested in HMLE shEcad cells
Starred values were filed as active, the others as inactive; ? = inconclusive; / = no result shown. Hits are enriched below; roughly 3% of the tested compounds scored in any of these assays.

SMILES | aSyn UTR inh | IEC-6 cytotox | SKKanGAS inh | KLF5 inh | CSC inhib
O=C1[C@@H]2Cc3c([nH]c4ccccc34)C(c3ccccc3)N2C(=O)CN1C1CC1 (some centres undefined) | 18 | -11 | 2 | 0 | 15
CC(C)CC(NC(=O)c1ccc(Cl)cc1)C(=O)OCC(=O)c1ccc2c(c1)NC(=O)CO2 (centres undefined) | 96* | -1 | 4 | -23 | 43
Cc1nc(S(=O)(=O)c2ccc(Cl)cc2)c(N(C)C)o1 | -7 | 2 | -3 | -11 | -2
CC(C)C(=O)NC(c1ccc([N+](=O)[O-])cc1)c1c(O)ccc2ccccc12 (centres undefined) | 24 | 1 | -2 | -13 | /
O=C(NNC(=S)NC(=O)c1cccs1)c1ccc(NC(=O)c2ccccc2)cc1 | 37 | 5 | 92* | 4 | 11
CCCCC[n+]1ccn(C2=C([O-])c3ccccc3C(=O)/C2=N\S(=O)(=O)c2ccc(Br)cc2)c1 | 42 | -2 | 97* | -20 | 29
COc1ccc(/C=N/Nc2cc(C)nc(-n3nc(C)cc3C)n2)c(OC)c1 | 25 | 8 | 103* | 4 | 7
COc1ccc2c(c1)CC/C(=C\Nc1ccc3c(c1)OCO3)C2=O | -197 | 8 | -5 | -6 | 44
COC(=O)[C@@H](Cc1c[nH]c2ccccc12)NC(=O)CNC(=O)c1ccccc1OC | 29 | 2 | -2 | -10 | -6
O=C(c1cc(-c2ccc(O)cc2)on1)N1CCN(c2ccccc2)CC1 | -23 | 0 | 11 | -22 | 104*
Oc1ccc(CN2CCCCC2)c2cccnc12 | ? | 2 | -7 | 14 | 23
COC(=O)[C@@](C)(O)C1(C(=O)SC(C)(C)C)CC1 | 6 | / | 8 | / | -21
CC(=O)C1=C(C)Nc2ncnn2C1c1ccc(Br)cc1 (centres undefined) | 0 | 4 | 0 | -32 | -7
O=C(CN(c1cccc(C(F)(F)F)c1)S(=O)(=O)c1ccc(Cl)c([N+](=O)[O-])c1)NCc1ccc(F)cc1 | 7 | 1 | 3 | 2 | 185*
COc1ccc(S(=O)(=O)N2CCOCC2)cc1NC(=O)CCNC(=O)c1ccc(Br)cc1 | 77* | / | -7 | / | 70
CCn1ncc(C2=NOC(C(=O)Nc3ccc(C)cc3)C2)c1C (centres undefined) | -12 | -4 | 8 | 11 | -1
Cc1cc(NS(=O)(=O)c2ccc(NC(=O)CCCOc3ccccc3C)cc2)no1 | 18 | -3 | 1 | -10 | -7
O=C1C=C(c2ccc(Cl)c(C(F)(F)F)c2)C[C@@H](c2ccc3c(c2)OCO3)C1 | / | / | / | / | 110*
CC(=O)c1sc(NC(=O)C2COc3ccccc3O2)nc1C (centres undefined) | 62* | 0 | -1 | -38 | -9
C=CCOc1c(Br)cc(/C=N/Nc2ccc(C(=O)O)cc2)cc1OCC | -123 | 39* | 26 | -8 | -15
O=C(CN1c2cccc3cccc(c23)S1(=O)=O)Nc1ccc(F)c(F)c1F | / | / | / | / | -3
O=C1/C(=N\S(=O)(=O)c2cccs2)C([n+]2ccc(CCCc3ccccc3)cc2)=C([O-])c2ccccc21 | 91* | 0 | 110* | -40 | 93*
CCCCCCn1c(=O)c(C(=O)N/N=C/c2cccc(F)c2)c(O)c2ccccc21 | 10 | 4 | 63* | -4 | 5
O=[N+]([O-])c1cccc2ccc(/C=C/c3ccc(C(F)(F)F)cc3)nc12 | -94 | 2 | -13 | 13 | 78*
Cc1nn(-c2ccccc2)c2sc(C(=O)N3CCCCC3)cc12 | -68 | -1 | 24 | -3 | -7
SMILES | aSyn UTR inh | IEC-6 cytotox | SKKanGAS inh | KLF5 inh | CSC inhib
Cn1c2ccccc2c(=O)c2ccc(C#CC3(O)CCCCC3)cc21 | 37 | -1 | 63* | -11 | 59
Cn1cc(/C=C/c2cc[n+](C)cc2)c2cc(F)ccc21 | 23 | 4 | 8 | -8 | -8
CCCCCCSc1ccc([C@@H]2[C@H]3C(=O)N(C)C(=O)[C@H]3[C@]3(C(=O)OC)CCCCN23)cc1OC | / | / | / | / | -10
C/C(=N\NC(=O)C1CCCN(S(=O)(=O)c2ccccc2)C1)c1ccccn1 (centres undefined) | 67* | -4 | 19 | -32 | 31
O=C1CN(C(=O)c2cc([N+](=O)[O-])ccc2Cl)C(c2ccc(F)cc2)c2cc(F)ccc2N1 (centres undefined) | -17 | 1 | 2 | -8 | -10
CCOC(=O)C1CCCN(C(=S)Nc2cccc(Cl)c2C)C1 (centres undefined) | 19 | 2 | -3 | -13 | -8
Cc1cc(C)nc(NC(=O)c2c(-c3c(Cl)cccc3Cl)noc2C)n1 | 12 | 5 | -7 | -2 | /
COc1cc(/C=C(/C#N)c2ccccc2F)ccc1OCc1ccccc1 | -27 | -3 | -10 | -19 | 116*
S=c1[nH]nc(-c2ccccc2)n1/N=C/c1ccc(-c2ccccc2Cl)o1 | 37 | 7 | 5 | 1 | 102*
CCc1ccc(-c2cc(C(=O)N3N=C(C(F)F)CC3(O)C(F)F)c3ccccc3n2)cc1 (centres undefined) | -68 | 4 | 17 | -1 | 89*
COc1ccc(C)cc1NC(=O)CSc1nnc(COc2ccc(Cl)cc2)n1Cc1ccco1 | 16 | 3 | 22 | -24 | 79*
Cc1nn(Cc2ccccc2Cl)c2sc(C(=O)Nc3ccccc3N3CCOCC3)cc12 | 25 | 2 | 60* | -27 | 54
COc1cc(CN2CCCCCC2)cc(OC)c1OC | 3 | -3 | 3 | -3 | -20
C/C(=N\Nc1nc2ccccc2[nH]1)c1ccccn1 | 87* | 9 | 2 | 45 | /
CCCCNc1c(-c2ccc(SC(C)CC)cc2)nc2ccccn12 (centres undefined) | -22 | / | 78* | / | 92*
Cc1c(-c2cccc(Cl)c2)nc2ccccc2c1C(=O)OCC(=O)Nc1ccc2c(c1)OCO2 | 34 | -1 | 38 | 3 | 155*
O=C(NC(c1ccccc1)c1ccccc1)c1ccc(=O)[nH]n1 | -6 | 0 | -3 | -21 | -8
CCOc1ccc(OCc2ccc(C(=O)NN=Cc3ccc[nH]3)cc2)cc1 | / | / | / | / | 92*
CCCCC1=CC2=CC(=O)C(C)(OC(=O)c3ccc(Cl)nc3)C(=O)C2=CO1 (centres undefined) | 7 | / | 10 | / | -4
COc1cc(/C=C2\COC/C(=C\c3ccc(O)c(OC)c3)C2=O)ccc1O | 103* | 3 | 16 | -23 | 87*
CCc1ccc(/C=C/C(=O)c2cc(Br)ccc(=O)c2O)cc1 | 72* | 1 | 106* | -23 | 9
CN(C)S(=O)(=O)c1ccc(-c2csc(N/N=C/c3ccco3)n2)cc1 | -54 | 11 | -2 | -17 | 20
CCC(C)(C)c1ccc(OCCCC[n+]2ccccc2)c(C(C)(C)CC)c1 | 20 | 6 | / | 13 | 105*
CC1CC(C)(C)Nc2ccc(OC(=O)c3ccco3)cc21 (centres undefined) | 70* | 9 | 2 | -11 | 11
Cc1cc(C)nc(NS(=O)(=O)c2ccc(NC(=O)c3ccc(O)cc3O)cc2)n1 | 5 | -10 | 1 | -30 | -15
SMILES | aSyn UTR inh | IEC-6 cytotox | SKKanGAS inh | KLF5 inh | CSC inhib
O=c1c(N=Nc2ccc(O)cc2)c(-c2ccccc2)[nH]n1-c1ccc([N+](=O)[O-])cc1 | 5 | 7 | 5 | 1 | 21
Cc1nn(-c2ccc(N3CCOCC3)nn2)c(C)c1CCC(=O)NCc1ccccc1F | 1 | -4 | -7 | -27 | -10
Cc1ccccc1C(=O)NNC(=S)NC(=O)c1ccc(Cl)cc1Cl | -13 | -6 | 28 | -33 | /
Cc1cc(C)c2sc(NNC(=O)c3ccc(S(=O)(=O)N4CCc5ccccc5C4)cc3)nc2c1 | 77* | 1 | 65* | 34 | 103*
O=[N+]([O-])c1ccc(-[n+]2ccc3ccccc3c2)c([N+](=O)[O-])c1 | -105 | / | 6 | / | 121*
CC(=O)C(=Cc1ccc(C(=O)O)cc1)C(C)=O | -10 | -3 | -1 | -6 | -11
